Screening data deposited in PubChem BioAssay by National Center for Advancing Translational Sciences (NCATS).
In the library only some 12% were active in any assay of this set; here they are far more common.
G9a block – blocks human histone lysine methyltransferase G9a. Q96KQ7. G9a H3K9 monomethylation, AlphaScreen, 2 h. Potency, µM (highest dose often 102 µM), for inactives: top-dose activity, negative = inhibition, hits mostly inhibitors. 8.8% of 350,000 active. AID 504332; further: on the % scale 0 is the no-effect control and ±100 the full control effect; nearly all actives have a fitted effect of over 75% in size
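AlphaScreen read-out: biotin-H3K9 peptide (500 nM) methylation by 20 nM enzyme with 20 uM SAM, 2 h at room temperature after 15 min compound preincubation; anti-monomethyl H3K9 antibody plus donor/acceptor beads, 10 min dark.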
Sfp PPTase inh – blocks B. subtilis Sfp PPTase activity; Q9F4F7; Biochemical Sfp PPTase activity, qHTS; Potency, µM, for the others: largest response in the series, negative = inhibition, usual class: inhibitors; 3.5% of 310,000 active;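 further: the enzyme is Sfp with the accession as filed and its product quenches rhodamine fluorescence; 0% = enzyme reaction without inhibitor and -100% = no enzyme wells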
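Sfp 15 nM + cpd, 15 min RT; start w/ rhodamine-CoA 5 uM, BHQ-2-YbbR 12.5 uM (final); 50 mM Hepes pH 7.6, 10 mM MgCl2, 0.01% NP-40, 0.01% BSA; read 525/598 nm at 0 and 30 min.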
JMJD2A Tudor – blocks the human JMJD2A Tudor domain. AlphaScreen JMJD2A-Tudor / H3K4me3 peptide binding. Potency, µM (highest dose often 114 µM), inactives show at the top dose activity change, negative = inhibition, actives largely listed as inhibitors. 4.4% of 390,000 active; further: on the % scale 0 is the no-effect control and ±100 the full control effect; nearly all actives have a fitted effect of over 50% in size
PLK1 PBD inh – blocks phosphopeptide binding to human PLK1 polo-box domain; AID 720504; P53350; Plk1 PBD binding of FITC phosphopeptide, fluorescence polarization; Potency, µM, inactives show max response, negative = inhibition, usual class: inhibitors; 2.8% of 360,000 active; further: series mostly up to about 57 µM; on the % scale 0 is the no-effect control and ±100 the full control effect; nearly all actives have a fitted effect of over 65% in size
HP1b chromo inh – blocks HP1-beta chromodomain binding to methylated histone tails; P83916; AlphaScreen HP1-beta / biotin-H3K9me3 peptide binding; Potency, µM (titrated, usually from 114 µM), for inactives: at the highest dose activity change, negative = inhibition, most hits filed as inhibitors; 0.56% of 390,000 active; further: nearly all actives have a fitted effect of over 70% in size
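HP1-beta protein (50 nM final) preincubated 30 min at room temperature with biotinylated H3(1-18)K9me3 peptide (50 nM) in PBS pH 7.4, 0.01% Tween-20, then compound added for 30 min. AlphaScreen streptavidin donor/nickel chelate acceptor beads (10 ug/mL final), 30 min dark, luminescence read.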
BAZ2B inh – blocks human BAZ2B. Q9UIF8. AlphaScreen BAZ2B-H3K14Ac peptide displacement. Potency, µM (top dose mostly 114 µM), inactives show at the highest dose activity change, negative = inhibition, most hits filed as inhibitors. 4.4% of 360,000 active. AID 504333; further: on the % scale 0 is the no-effect control and ±100 the full control effect; nearly all actives have a fitted effect of over 60% in size
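AlphaScreen displacement: compounds (up to 110uM) incubated 30 min at room temperature with a preformed 50 nM BAZ2B/50 nM biotinylated H3K14Ac peptide complex in PBS pH 7.4 with Tween-20. Donor and acceptor beads at 10 ug/mL final added, 20 min light-protected before reading.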
The depositor's hits bear a star; u = inconclusive; x = not tested or not shown; ! = not confirmed by another sample; [ ] = remark or other dose. The call rests on the fitted dose curve; in most records, active means well fitted curve in the direction sought with a large enough effect; inconclusive means small, poorly fitted or top-dose-only effect, or another doubt; inactive means no such curve, though single readings can be large; an effect the other way counts as inactive or inconclusive. Potency means the concentration at half of the fitted maximal effect.

SMILES	G9a block	Sfp PPTase inh	JMJD2A Tudor	PLK1 PBD inh	HP1b chromo inh	BAZ2B inh
COc1ccc(C(=O)NCCc2csc(-c3ccc(Cl)cc3)n2)c(OC)c1	6%[59 µM]	x	-4%	x	23%[57 µM]	1%
O=C(Cn1nnc(-c2ccccc2)n1)NNC(=O)c1ccccc1	40µM*	-27%	-11%	-17%	u	-18%
COc1ccc2cc(C(c3nnnn3CC3CCCO3)N3CCOCC3)c(=O)[nH]c2c1 (stereo not given)	17%	7%	-12%	1%	18%	-1%
S=c1[nH]nc(-c2ccncc2)n1Cc1ccco1	1µM*	14µM*	7.9µM*	-3%	15%	-5%
CC1(C(=O)NCCC(F)(F)F)Cc2c(-c3cccc(C(F)(F)F)c3)ccnc2O1 (stereo not given)	x	x	x	-11%	x	x
CC(=O)c1ccc(NCC(=O)N2CCN(c3ccccc3)CC2)cc1	14µM*	2%	0%	-11%	42%	-32%
N#C/C(=C\c1cccc(O)c1)c1nc2ccccc2o1	-26%	79µM*	-23%	-14%	3%	-25%
Cc1ccccc1NC1c2ccccc2C(=O)N1Cc1ccco1 (stereo not given)	45µM*	28µM*	-32%	-12%	16%	u
Cc1nc2sc(C(c3ccccc3)N3CCC(O)CC3)c(O)n2n1 (stereo not given)	0%	22%	-9%	-9%	17%	-2%
CCCn1c(O)c(C=Nc2ccccc2)sc1=S	-24%	8%	-22%[11.4 µM]	-10%	25%	-12%
Cc1cccn2cc(COc3cccc([N+](=O)[O-])c3)nc12	-9%	-1%	-19%	-1%	22%	-3%
CCOc1ccc(NC(=S)N2CCN(CCN3C(=O)c4cccc5cccc(c45)C3=O)CC2)cc1	4%	-22%	-26%	-4%	16%	-11%
COc1ccc(C2C(CC(=O)O)=C(Nc3ccccc3)C(=O)N2c2ccccc2)cc1 (stereo not given)	u	9%	-23%	-2%	41%	-38%
CC(c1ccccc1)N1CCc2[nH]c(=S)[nH]c(=O)c2C1 (stereo not given)	40µM*	u	-3%	-12%	53%	1%
O=C(Cn1c(=O)sc2ccccc21)NCc1ccccn1	-1%[59 µM]	17%	u	21µM*	13%	-5%
CC(=O)c1ccc(N2C(=O)N(Cc3cc(C)ccc3C)c3ccccc3S2(=O)=O)cc1	5%[59 µM]	x	-11%	x	29%	-5%
Cc1noc(C)c1COC(=O)/C=C/c1ccc(Cl)cc1	92%	-17%	u	12µM*	51%	68%
CC(C)c1ccc(N(C(=O)c2snc(C(N)=O)c2N)C(C(=O)NCC2CCCO2)c2ccc(N(C)C)cc2)cc1 (stereo not given)	13µM*	3%	18µM*	-3%	u	22µM*
CCCCN1CC(=O)N2[C@H]3c4cc(OC)ccc4OC[C@@H]3[C@H](C(=O)OCC)[C@]2(C)C1=O	11%[0.501 µM]	x	-7%	4%	37%	1%
O=C(NCC1CCCCC1)c1cccc([N+](=O)[O-])c1	x	-5%	-10%	1%	37%	u
Clc1ccc(-c2nc3cnccn3c2Nc2ccc3c(c2)OCO3)cc1	16µM*	-6%	50µM*	-16%	u	45µM*
Cc1ccc(O)c(CNn2cnnc2)c1	26%[59 µM]	-2%	-7%	-4%	27%	-4%
O=C(COC(=O)c1cccs1)NCc1ccco1	u	-3%	35µM*	-20%	50µM*	50µM*
O=C(Nc1ccc(F)cc1)Nc1nnc(Cc2ccccc2F)s1	19%[59 µM]	-5%	u	17µM*	-3%	-21%
COc1ccc2sc(-c3ccc(S(C)(=O)=O)cc3)c(-c3ccc4c(c3)OCCO4)c2c1	x	x	-13%	1%	38%	x
SMILES	G9a block	Sfp PPTase inh	JMJD2A Tudor	PLK1 PBD inh	HP1b chromo inh	BAZ2B inh
O=c1c2ccccc2cnn1Cc1n[nH]c(=S)n1-c1ccc(Cl)cc1	1.8µM*	13%	22µM*	-7%	20%	-8%
COc1cccc(C(=O)/C=C/c2ccc(N3CCCCC3)c([N+](=O)[O-])c2)c1	7.1µM*	-1%	40µM*	-10%	u	10µM*
S=c1[nH]nc(-c2ccc(Br)o2)n1Cc1ccccc1	u	-1%	32µM*	-24%	2%	-37%
CN(C)CCCNC(=S)N(CCN(C)C)Cc1cc2cc3c(cc2[nH]c1=O)OCCO3	u	1%	-18%	-23%	51%	8%
CCOc1ccccc1NC(=O)COC(=O)C(CC)c1ccccc1 (stereo not given)	158%	-3%	57%	5%	122%	79%
COc1cc(C2C(C(=O)Nc3ccccc3)=C(C)Nc3nnnn32)cc(OC)c1OC (stereo not given)	0%[59 µM]	x	-11%	x	24%	-1%
COC(=O)c1c(C(=O)OC)c(-c2cccc(F)c2)n2c1CS(=O)(=O)C2	16%[2.33 µM]	12%	-7%	-9%	31%	10%
Fc1ccc(SCCc2ccncc2)cc1	50µM*!	0%	-6%	24µM*	29%	22µM*!
Cc1ccc2c(c1)c1c3n2CCN(C(=O)c2cccc(C(F)(F)F)c2)C3CCC1 (stereo not given)	7.9µM*	x	u	x	-24%	28µM*
O=C1CCCC(O)=C1C(C#Cc1ccccc1)C1=C(O)CCCC1=O	0.89µM*	-77%	16µM*	2.4µM*	u	0%
CCN(CCNC(=O)C1CCN(c2nnc(-n3cccc3)s2)CC1)c1ccccc1	16µM*	11%	-30%	3%	11%	-33%
CNC(=O)C1(CC(C)C)C=CCN1C(C)=O (stereo not given)	14%	2%	-18%	-3%	32%	1%
COC(=O)/C=C1/SC(=NC(=O)c2ccc(F)cc2)NC1=O	u	28µM*	-12%	-20%	15%	-13%
COc1ccc(C(=O)N/N=C/c2ccc(OC)c(CN3CCc4cc(OC)c(OC)cc4C3C)c2)cc1 (stereo not given)	-25%	100µM*	-21%	5%	9%	-18%
O=C(Nc1cccc(C(F)(F)F)c1)c1cc(CN2CCOCC2)on1	9%[59 µM]	x	-5%	x	24%	-3%
CC(O)(C#CCN1CCCCCC1)c1ccccc1 (stereo not given)	50µM*	6%	-20%[11.4 µM]	30µM*	5%	2%
COCCSc1nnc(NC(=O)C2CC(=O)N(c3ccccc3)C2)s1 (stereo not given)	-21%	20%	-6%	-4%	9%	-14%
Cc1ccc(-n2c(C)cc(=O)cc2C)cc1[N+](=O)[O-]	u	9%	-1%	-11%	18%	1%
O=C(Nc1ccc(N2CCCC2)c(Cl)c1)c1ccccc1[N+](=O)[O-]	u	0%	u	27µM*	-7%	u
CCSc1oc(-c2ccco2)nc1S(=O)(=O)c1ccc(F)cc1	4µM*	-26%	-15%	-7%	14%	3%
Cc1cccc2sc(N(CCN(C)C)C(=O)C3CCN(S(=O)(=O)c4cccs4)CC3)nc12	32µM*	x	56µM*	-7%	u	50µM*
O=C(c1cccs1)N1CCN(S(=O)(=O)c2cccs2)CC1	-2%	18%	1%	5%	15%	x
Cc1cc(C)nc(SCc2ccc(C(=O)N/N=C/c3ccc(C(=O)O)cc3)cc2)n1	-1%	11%	-12%	-19%	8%	-23%
Oc1c(C(c2ccccc2Cl)N2CCCC2)ccc2cccnc12 (stereo not given)	11µM*	2%	20µM*	7.5µM*	-35%	20µM*
